Counter-ions that a name gives are not always drawn. ± gives the standard deviation.

The test system of assay [1] is Jurkat. Briefly: mean cell size (FSC-A) relative to DMSO control (fraction of control); higher = larger cells. Conditions: 48 h. Put shortly: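 Jurkat cells at 600 cells/µl were incubated for 1 h and then treated for 48h with the Enzo Screen-Well FDA Approved Drug Library v2.0 at 25µM, with DMSO at 0.9% (v/v) final. Compounds that reduced counts below 20% of controls were retested in 10-fold dilutions down to 25nM. Cell count and mean cell size, taken as forward scatter area, were measured by flow cytometry relative to solvent-only controls. Each plate carried 6-12 controls, and values are means of 3 biological replicates.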

For assay [2], the system named is Jurkat. As to the kind of experiment: cell count relative to DMSO control (fraction of control); higher = more cells (less growth inhibition). Conditions: 48 h.

As to `CO/N=C1\CN(c2nc3c(cc2F)c(=O)c(C(=O)O)cn3C2CC2)CC1CN` (configuration not stated) [Gemifloxacin] (concentration: 25 µM), in the assay with Jurkat [1], the mean cell size amounted to 1.09 ± 0.03. Further, the cell count in the assay on Jurkat [2] is 0.591 ± 0.16.
In the same order, the values of `CNCCC=C1c2ccccc2CCc2ccccc21` [Nortriptyline·HCl] (concentration: 25 µM) are 1.06 ± 0.025 and 0.498 ± 0.056.
For `Cc1ccc(S(=O)(=O)NC(=O)NN2CCCCCC2)cc1` [Tolazamide] (concentration: 25 µM) the same measures were 1.03 ± 0.053 and 0.657 ± 0.12.
For the compound `CN1CCC(=C2c3ccccc3CC(=O)c3sccc32)CC1` [Ketotifen Fumarate] (concentration: 25 µM), the mean cell size in the assay on Jurkat [1] was 0.96 ± 0.017. Further, the cell count in the assay with Jurkat [2] was determined as 0.856 ± 0.071.
In the same order, the values of `Clc1ccc(COC(Cn2ccnc2)c2ccc(Cl)cc2Cl)cc1` (configuration not stated) [Econazole Nitrate] (concentration: 25 µM) are 0.959 ± 0.03 and 0.774 ± 0.096.
Turning to `NCCCC(N)(C(=O)O)C(F)F` (configuration not stated) [Eflornithine·HCl] (concentration: 25 µM), in the assay on Jurkat [1], the mean cell size came out at 0.958 ± 0.019. Also, the cell count in the assay on Jurkat [2] worked out at 0.985 ± 0.073.
For `CC[C@@]1(O)C(=O)OCc2c1cc1n(c2=O)Cc2cc3c(CN(C)C)c(O)ccc3nc2-1` [Topotecan·HCl] (concentration: 25 nM) the same measures were 1.31 ± 0.064 and 0.199 ± 0.016.
In the assay with Jurkat [1], `CC1=Nc2ccc(Cl)cc2S(=O)(=O)N1` [Diazoxide] (concentration: 25 µM) came in with a mean cell size of 1.01 ± 0.064. The same compound displayed a cell count in the assay on Jurkat [2] of 0.916 ± 0.04.
For `CC(=O)N1CCN(c2ccc(OCC3COC(Cn4ccnc4)(c4ccc(Cl)cc4Cl)O3)cc2)CC1` (configuration not stated) [Ketoconazole] (concentration: 25 µM) the same measures were 0.84 ± 0.013 and 0.564 ± 0.035.
For `O=C1Nc2ccc(Cl)cc2[C@@](C#CC2CC2)(C(F)(F)F)O1` [Efavirenz] (concentration: 25 µM) the same measures were 0.9 ± 0.017 and 0.628 ± 0.019.
For `NS(=O)(=O)Cc1noc2ccccc12` [Zonisamide] (concentration: 25 µM) the same measures were 1 ± 0.05 and 0.561 ± 0.25.
In turn, `N=C(N)NCCCC[C@@H]1NC(=O)CCSSC[C@@H](C(N)=O)NC(=O)[C@@H]2CCCN2C(=O)[C@H](Cc2c[nH]c3ccccc23)NC(=O)[C@H](CC(=O)O)NC(=O)CNC1=O` [Eptifibatide] (concentration: 25 µM) registered a mean cell size with Jurkat [1] of 0.988 ± 0.031. This compound displayed a cell count in the assay on Jurkat [2] of 0.933 ± 0.11.
In the same order, the values of `CCN(CC)CCNC(=O)c1ccc(N)cc1` [Procainamide·HCl] (concentration: 25 µM) are 1.03 ± 0.025 and 0.935 ± 0.17.
In the same order, the values of `c1cnc2cc3c(cc2n1)[C@@H]1CNC[C@H]3C1` [Varenicline Tartrate] (concentration: 25 µM) are 1.02 ± 0.038 and 1.01 ± 0.062.
For `COc1cc(C)c(/C=C/C(C)=C/C=C/C(C)=C/C(=O)O)c(C)c1C` [Acitretin] (concentration: 25 µM) the same measures were 0.883 ± 0.021 and 0.625 ± 0.11.
In the case of `O=C(O)CCCCCCCC(=O)O` [Azelaic Acid] (concentration: 25 µM), the mean cell size in the assay on Jurkat [1] was found to be 0.921 ± 0.062. Also, the cell count in the assay with Jurkat [2] was found to be 0.477 ± 0.081.
For `C#C[C@]1(O)CC[C@H]2[C@@H]3CCc4cc(O)ccc4[C@H]3CC[C@@]21C` [Ethinyl Estradiol] (concentration: 25 µM) the same measures were 1.22 ± 0.075 and 0.263 ± 0.035.
For `CCOC(=O)[C@H](CCc1ccccc1)N[C@@H](C)C(=O)N1CCC[C@H]1C(=O)O` [Enalapril] (concentration: 25 µM) the same measures were 1.01 ± 0.029 and 0.733 ± 0.042.
As to `CC(C)OC(=O)CCC/C=C\C[C@@H]1[C@@H](/C=C/[C@@H](O)COc2cccc(C(F)(F)F)c2)[C@H](O)C[C@@H]1O` [Travoprost] (concentration: 25 µM), the mean cell size in the assay on Jurkat [1] was found to be 0.92 ± 0.022. Moreover, the cell count with Jurkat [2] was found to be 0.668 ± 0.084.
Regarding `NS(=O)(=O)c1cc(C2(O)NC(=O)c3ccccc32)ccc1Cl` (configuration not stated) [Chlorthalidone] (concentration: 25 µM), the mean cell size in the assay with Jurkat [1] turned out to be 1.03 ± 0.028. The compound also had a cell count in the assay with Jurkat [2] of 0.918 ± 0.044.
For `COc1cccc2c1C(=O)c1c(O)c3c(c(O)c1C2=O)C[C@@](O)(C(=O)CO)C[C@@H]3O[C@H]1C[C@H](N)[C@H](O)[C@H](C)O1` [Doxorubicin·HCl] (concentration: 250 nM) the same measures were 1.47 ± 0.048 and 0.234 ± 0.035.
On to `Cc1cn([C@H]2C[C@H](N=[N+]=[N-])[C@@H](CO)O2)c(=O)[nH]c1=O` [Zidovudine (3'-Azido-3'-Deoxythymidine)] (concentration: 25 µM), for which the mean cell size in the assay with Jurkat [1] is 1.03 ± 0.025. The same compound had a cell count in the assay with Jurkat [2] of 0.714 ± 0.027.
The compound `CN1CCc2cccc3c2[C@H]1Cc1ccc(O)c(O)c1-3` [Apomorphine·HCl Hemihydrate] (concentration: 2.5 µM) had a mean cell size in the assay on Jurkat [1] of 1.031 ± 0.0071. The same compound had a cell count with Jurkat [2] of 0.444 ± 0.071.
In the assay on Jurkat [1], `CC1(C)NC(=O)N(c2ccc([N+](=O)[O-])c(C(F)(F)F)c2)C1=O` [Nilutamide] (concentration: 25 µM) registered a mean cell size of 0.954 ± 0.029. The cell count in the assay with Jurkat [2] is 0.638 ± 0.066.
For `O=C1CCc2cc(OCCCCc3nnnn3C3CCCCC3)ccc2N1` [Cilostazol] (concentration: 25 µM) the same measures were 0.98 ± 0.044 and 0.819 ± 0.12.
In the same order, the values of `CC1(C)O[C@@H]2C[C@H]3[C@@H]4C[C@H](F)C5=CC(=O)CC[C@]5(C)[C@H]4[C@@H](O)C[C@]3(C)[C@]2(C(=O)CO)O1` [Flurandrenolide] (concentration: 25 µM) are 0.916 ± 0.035 and 0.638 ± 0.12.
In the same order, the values of `CN1CCC(=C2c3ccccc3C=Cc3ccccc32)CC1` [Cyproheptadine·HCl Sesquihydrate] (concentration: 25 µM) are 0.935 ± 0.027 and 0.762 ± 0.049.
Regarding `Nc1ccc(O)c(C(=O)O)c1` [Mesalamine (5-Aminosalicylic Acid)] (concentration: 25 µM), the mean cell size with Jurkat [1] was found to be 0.912 ± 0.019. In the assay on Jurkat [2], this compound gave a cell count of 1 ± 0.046.
In the same order, the values of `CO[C@H]1C[C@@H]2CC[C@@H](C)[C@@](O)(O2)C(=O)C(=O)N2CCCC[C@H]2C(=O)O[C@H]([C@H](C)C[C@@H]2CC[C@@H](OC(=O)C(C)(CO)CO)[C@H](OC)C2)CC(=O)[C@H](C)/C=C(\C)[C@@H](O)[C@@H](OC)C(=O)[C@H](C)C[C@H](C)/C=C/C=C/C=C/1C` [Temsirolimus] (concentration: 25 µM) are 0.686 ± 0.018 and 0.358 ± 0.15.
For `COc1ccc2c(c1)c(CC(=O)O)c(C)n2C(=O)c1ccc(Cl)cc1` [Indomethacin] (concentration: 25 µM) the same measures were 0.971 ± 0.046 and 0.482 ± 0.087.
For `CC(=O)NO` [Acetohydroxamic Acid] (concentration: 25 µM) the same measures were 1.02 ± 0.059 and 0.755 ± 0.016.
With `O=C(O)c1cc(-c2ccc(F)cc2F)ccc1O` [Diflunisal] (concentration: 25 µM), in the assay with Jurkat [1], the mean cell size amounted to 0.989 ± 0.061. In the assay on Jurkat [2], this compound showed a cell count of 0.666 ± 0.13.
In the same order, the values of `OCc1cc(C(O)CNCCCCCCOCCCCc2ccccc2)ccc1O` (configuration not stated) [Salmeterol] (concentration: 25 µM) are 0.927 ± 0.023 and 0.669 ± 0.042.
As for `N[C@@H]1CONC1=O` [Cycloserine] (concentration: 25 µM), the mean cell size in the assay on Jurkat [1] stood at 0.966 ± 0.013. In addition, the cell count in the assay on Jurkat [2] came to 0.475 ± 0.095.
As to `C[C@@H](O[C@H]1OCCN(Cc2n[nH]c(=O)[nH]2)[C@H]1c1ccc(F)cc1)c1cc(C(F)(F)F)cc(C(F)(F)F)c1` [Aprepitant] (concentration: 2.5 µM), in the assay on Jurkat [1], the mean cell size came out at 1.08 ± 0.022. Moreover, the cell count in the assay on Jurkat [2] worked out at 0.651 ± 0.024.
In the same order, the values of `Nc1nc2[nH]cc(CCc3ccc(C(=O)N[C@@H](CCC(=O)O)C(=O)O)cc3)c2c(=O)[nH]1` [Pemetrexed Disodium] (concentration: 2.5 µM) are 1.4 ± 0.058 and 0.247 ± 0.028.
For `Cn1c(=O)c2c(ncn2CC(O)CO)n(C)c1=O` (configuration not stated) [Dyphylline] (concentration: 25 µM) the same measures were 0.966 ± 0.022 and 0.81 ± 0.037.
In the same order, the values of `CO[C@H]1/C=C/O[C@@]2(C)Oc3c(C)c(O)c4c(O)c(c5c(nc6cc(C)ccn65)c4c3C2=O)NC(=O)/C(C)=C\C=C\[C@H](C)[C@H](O)[C@@H](C)[C@@H](O)[C@@H](C)[C@H](OC(C)=O)[C@@H]1C` [Rifaximin] (concentration: 25 µM) are 0.922 ± 0.039 and 0.4 ± 0.12.
`Cc1cc(C(=O)NNCc2ccccc2)no1` [Isocarboxazid] (concentration: 25 µM) yielded a mean cell size with Jurkat [1] of 0.965 ± 0.057. For the same compound, the cell count in the assay with Jurkat [2] was 0.735 ± 0.1.
Compound `CCC[C@@H]1C[C@@H](C(=O)N[C@@H]([C@H]2O[C@H](SC)[C@H](O)[C@@H](O)[C@H]2O)[C@H](C)Cl)N(C)C1` [Clindamycin·HCl] (concentration: 25 µM) returned a mean cell size in the assay with Jurkat [1] of 1.07 ± 0.062. Moreover, the cell count with Jurkat [2] is 0.805 ± 0.14.
The compound `CN(C)[C@@H]1C(=O)C(C(N)=O)=C(O)[C@@]2(O)C(=O)C3=C(O)c4c(O)ccc(Cl)c4[C@@H](O)[C@H]3C[C@@H]12` [Demeclocycline·HCl] (concentration: 25 µM) gave a mean cell size in the assay on Jurkat [1] of 0.811 ± 0.028. In the assay on Jurkat [2], the cell count turned out to be 0.219 ± 0.039.
In the same order, the values of `CN1CCC[C@H]1c1cccnc1` [Nicotine] (concentration: 25 µM) are 0.936 ± 0.045 and 0.561 ± 0.18.
For `CC(C)c1nc(CN(C)C(=O)N[C@H](C(=O)N[C@@H](Cc2ccccc2)C[C@H](O)[C@H](Cc2ccccc2)NC(=O)OCc2cncs2)C(C)C)cs1` [Ritonavir] (concentration: 25 µM) the same measures were 0.999 ± 0.079 and 0.564 ± 0.14.
In the same order, the values of `C[N+](C)(C)CCOC(=O)CCC(=O)OCC[N+](C)(C)C` [Succinylcholine Chloride·2H2O] (concentration: 25 µM) are 0.943 ± 0.014 and 0.908 ± 0.081.
For the compound `NC(=O)c1ncn([C@@H]2O[C@H](CO)[C@@H](O)[C@H]2O)n1` [Ribavirin] (concentration: 25 µM), the mean cell size with Jurkat [1] came out at 0.9983 ± 0.0034. In addition, the cell count with Jurkat [2] was 0.625 ± 0.077.
In the same order, the values of `CCN[C@H]1C[C@H](C)S(=O)(=O)c2sc(S(N)(=O)=O)cc21` [Dorzolamide·HCl] (concentration: 25 µM) are 0.965 ± 0.04 and 0.675 ± 0.14.
For `CC(C)NCC(O)c1ccc(O)c(O)c1` (racemic) [(±) Isoproterenol·HCl] (concentration: 25 µM) the same measures were 0.981 ± 0.047 and 0.659 ± 0.0053.
As to `C[C@H]1COc2c(N3CCN(C)CC3)c(F)cc3c(=O)c(C(=O)O)cn1c23` [Levofloxacin·HCl] (concentration: 25 µM), the mean cell size in the assay with Jurkat [1] amounted to 0.936 ± 0.022. In addition, the cell count in the assay with Jurkat [2] was 0.904 ± 0.066.
Compound `CC(C)OC(=O)C(C)(C)Oc1ccc(C(=O)c2ccc(Cl)cc2)cc1` [Fenofibrate] (concentration: 25 µM) registered a mean cell size in the assay on Jurkat [1] of 1.01 ± 0.04. The cell count with Jurkat [2] was 0.477 ± 0.067.
In the assay with Jurkat [1], `Clc1cccc(Cl)c1NC1=NCCN1` [Clonidine·HCl] (concentration: 25 µM) registered a mean cell size of 0.931 ± 0.049. Besides, in the assay with Jurkat [2], the cell count came out at 0.224 ± 0.083.
Regarding `CC(C)(C)C(=O)OCOP(=O)(COCCn1cnc2c(N)ncnc21)OCOC(=O)C(C)(C)C` [Adefovir Dipivoxil] (concentration: 25 µM), the mean cell size with Jurkat [1] was 1.3 ± 0.043. The cell count in the assay with Jurkat [2] was found to be 0.23 ± 0.019.

The values are drawn from the supplement of paper PMC4709259.
